We go through 36 targets from the supplement of paper PMC10849652.

About 7,900 targets were measured; listed, in parts, are those with a hit and a random draw of the rest. About 0.6% of all pairs of compound and target were hits. A number with no mark means an inactive call.

UniProt Q9Y2I8, sequence (Q9Y2I8 whole entry, looked up): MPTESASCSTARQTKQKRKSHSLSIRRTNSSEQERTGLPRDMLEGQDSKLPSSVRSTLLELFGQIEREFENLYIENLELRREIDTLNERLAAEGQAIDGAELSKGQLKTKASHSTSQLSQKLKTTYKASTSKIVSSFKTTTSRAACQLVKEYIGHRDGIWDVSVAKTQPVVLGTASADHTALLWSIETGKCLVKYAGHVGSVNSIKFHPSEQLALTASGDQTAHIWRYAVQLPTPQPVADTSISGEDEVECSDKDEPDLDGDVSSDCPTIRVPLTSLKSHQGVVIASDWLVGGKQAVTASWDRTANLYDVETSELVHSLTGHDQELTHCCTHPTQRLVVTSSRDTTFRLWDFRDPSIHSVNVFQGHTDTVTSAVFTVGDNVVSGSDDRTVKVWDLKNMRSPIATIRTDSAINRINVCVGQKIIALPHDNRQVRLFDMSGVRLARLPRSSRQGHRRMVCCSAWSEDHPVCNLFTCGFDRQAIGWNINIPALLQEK
UniProt P22314, sequence (P22314 whole entry, looked up): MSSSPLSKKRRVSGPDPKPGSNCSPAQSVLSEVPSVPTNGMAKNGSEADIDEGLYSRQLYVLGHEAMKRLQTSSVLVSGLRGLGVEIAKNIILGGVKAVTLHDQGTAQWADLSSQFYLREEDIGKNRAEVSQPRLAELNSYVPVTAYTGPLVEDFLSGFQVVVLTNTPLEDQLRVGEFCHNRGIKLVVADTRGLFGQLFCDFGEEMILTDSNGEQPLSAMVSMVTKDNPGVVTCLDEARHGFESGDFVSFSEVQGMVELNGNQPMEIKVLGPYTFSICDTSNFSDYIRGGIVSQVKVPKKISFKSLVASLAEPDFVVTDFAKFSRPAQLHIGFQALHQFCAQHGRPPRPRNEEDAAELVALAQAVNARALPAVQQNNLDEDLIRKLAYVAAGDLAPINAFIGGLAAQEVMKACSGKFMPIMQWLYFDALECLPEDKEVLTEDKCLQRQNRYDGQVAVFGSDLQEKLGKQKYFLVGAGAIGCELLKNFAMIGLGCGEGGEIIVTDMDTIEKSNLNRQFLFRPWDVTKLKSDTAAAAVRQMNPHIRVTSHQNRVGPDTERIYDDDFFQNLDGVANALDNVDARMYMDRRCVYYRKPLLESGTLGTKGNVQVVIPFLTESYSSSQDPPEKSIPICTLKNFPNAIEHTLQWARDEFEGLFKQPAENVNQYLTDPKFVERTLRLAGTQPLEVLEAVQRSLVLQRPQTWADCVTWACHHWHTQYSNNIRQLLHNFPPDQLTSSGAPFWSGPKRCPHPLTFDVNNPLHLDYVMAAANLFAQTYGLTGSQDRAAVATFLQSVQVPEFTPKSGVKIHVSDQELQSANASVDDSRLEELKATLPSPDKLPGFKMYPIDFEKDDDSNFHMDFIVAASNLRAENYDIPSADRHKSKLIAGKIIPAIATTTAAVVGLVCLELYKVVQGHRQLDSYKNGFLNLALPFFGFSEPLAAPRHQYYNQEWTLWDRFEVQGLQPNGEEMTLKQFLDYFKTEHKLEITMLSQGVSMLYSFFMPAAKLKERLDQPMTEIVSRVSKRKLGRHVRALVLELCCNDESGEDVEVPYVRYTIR
UniProt Q9BXJ8, sequence (Q9BXJ8 whole entry, looked up): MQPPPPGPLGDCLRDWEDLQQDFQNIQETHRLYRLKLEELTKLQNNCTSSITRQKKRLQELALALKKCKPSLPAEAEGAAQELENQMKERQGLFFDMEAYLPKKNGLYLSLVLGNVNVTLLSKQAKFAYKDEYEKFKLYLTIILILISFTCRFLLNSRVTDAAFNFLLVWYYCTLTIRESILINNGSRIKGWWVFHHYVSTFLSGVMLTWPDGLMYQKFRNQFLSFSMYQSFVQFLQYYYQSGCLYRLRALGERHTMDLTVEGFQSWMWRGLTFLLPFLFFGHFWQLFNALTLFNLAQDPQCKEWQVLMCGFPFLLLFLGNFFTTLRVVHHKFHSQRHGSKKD
UniProt Q9NYU2, sequence (Q9NYU2 whole entry, looked up): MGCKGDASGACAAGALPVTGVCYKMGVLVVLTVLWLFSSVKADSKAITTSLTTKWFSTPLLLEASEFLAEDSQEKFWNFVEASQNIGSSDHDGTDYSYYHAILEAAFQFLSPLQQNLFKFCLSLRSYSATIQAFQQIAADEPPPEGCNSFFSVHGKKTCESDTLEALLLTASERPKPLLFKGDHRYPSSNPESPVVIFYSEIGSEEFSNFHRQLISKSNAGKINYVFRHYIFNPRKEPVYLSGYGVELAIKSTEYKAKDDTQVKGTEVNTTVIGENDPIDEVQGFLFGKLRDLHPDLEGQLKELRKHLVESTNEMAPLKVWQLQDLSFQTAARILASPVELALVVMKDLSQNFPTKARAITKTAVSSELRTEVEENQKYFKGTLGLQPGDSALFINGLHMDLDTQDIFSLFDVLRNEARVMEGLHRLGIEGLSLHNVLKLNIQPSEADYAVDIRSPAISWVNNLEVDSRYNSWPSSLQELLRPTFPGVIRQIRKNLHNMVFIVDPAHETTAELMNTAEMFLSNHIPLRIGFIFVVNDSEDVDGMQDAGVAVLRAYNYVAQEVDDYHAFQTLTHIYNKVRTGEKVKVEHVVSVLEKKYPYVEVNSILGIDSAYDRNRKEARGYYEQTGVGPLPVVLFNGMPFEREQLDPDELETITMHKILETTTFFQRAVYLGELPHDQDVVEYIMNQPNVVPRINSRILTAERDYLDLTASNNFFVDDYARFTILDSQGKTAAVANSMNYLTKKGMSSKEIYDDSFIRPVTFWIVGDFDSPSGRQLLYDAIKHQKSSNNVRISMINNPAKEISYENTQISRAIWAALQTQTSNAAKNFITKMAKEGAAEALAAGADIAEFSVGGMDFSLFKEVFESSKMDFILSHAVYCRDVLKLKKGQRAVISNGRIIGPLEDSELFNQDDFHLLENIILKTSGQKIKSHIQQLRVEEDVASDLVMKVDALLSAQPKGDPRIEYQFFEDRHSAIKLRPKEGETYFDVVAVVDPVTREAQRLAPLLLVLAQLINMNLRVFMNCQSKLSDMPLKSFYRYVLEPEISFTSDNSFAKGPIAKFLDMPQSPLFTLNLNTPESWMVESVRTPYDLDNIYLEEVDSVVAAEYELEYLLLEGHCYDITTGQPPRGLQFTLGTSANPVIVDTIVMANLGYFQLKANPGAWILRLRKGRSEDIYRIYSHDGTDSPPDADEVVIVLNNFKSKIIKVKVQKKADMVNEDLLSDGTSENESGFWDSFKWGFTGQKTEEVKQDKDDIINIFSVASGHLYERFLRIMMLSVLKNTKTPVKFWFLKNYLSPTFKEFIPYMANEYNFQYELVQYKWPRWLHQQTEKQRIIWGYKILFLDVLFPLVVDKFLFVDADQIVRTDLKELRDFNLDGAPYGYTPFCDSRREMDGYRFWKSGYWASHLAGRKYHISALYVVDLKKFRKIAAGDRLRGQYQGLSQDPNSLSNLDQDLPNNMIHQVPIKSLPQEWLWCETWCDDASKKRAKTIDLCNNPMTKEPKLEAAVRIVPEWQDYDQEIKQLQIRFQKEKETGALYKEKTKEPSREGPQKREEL
UniProt P28908, sequence (P28908 whole entry, looked up): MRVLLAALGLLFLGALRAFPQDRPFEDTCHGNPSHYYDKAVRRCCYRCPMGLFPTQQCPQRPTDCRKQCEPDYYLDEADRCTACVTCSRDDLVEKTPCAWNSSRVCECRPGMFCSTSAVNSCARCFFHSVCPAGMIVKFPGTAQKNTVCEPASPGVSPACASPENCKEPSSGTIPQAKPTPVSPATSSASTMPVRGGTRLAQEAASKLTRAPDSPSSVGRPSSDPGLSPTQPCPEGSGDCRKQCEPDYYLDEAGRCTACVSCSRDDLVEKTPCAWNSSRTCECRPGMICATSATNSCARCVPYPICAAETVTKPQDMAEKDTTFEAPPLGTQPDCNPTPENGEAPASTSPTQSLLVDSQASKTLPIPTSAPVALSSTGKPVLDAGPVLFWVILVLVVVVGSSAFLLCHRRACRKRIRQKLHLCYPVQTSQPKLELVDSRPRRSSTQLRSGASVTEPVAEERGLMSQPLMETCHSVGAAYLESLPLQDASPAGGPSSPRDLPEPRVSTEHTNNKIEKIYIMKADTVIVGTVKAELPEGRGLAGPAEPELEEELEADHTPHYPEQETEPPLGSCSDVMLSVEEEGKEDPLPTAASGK
UniProt P02585, sequence (P02585 whole entry, looked up): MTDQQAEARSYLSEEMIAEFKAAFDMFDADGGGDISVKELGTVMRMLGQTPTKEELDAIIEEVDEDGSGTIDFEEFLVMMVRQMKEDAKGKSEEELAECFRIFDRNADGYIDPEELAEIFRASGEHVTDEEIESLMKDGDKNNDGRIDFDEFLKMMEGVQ
UniProt O00220, sequence (O00220 whole entry, looked up): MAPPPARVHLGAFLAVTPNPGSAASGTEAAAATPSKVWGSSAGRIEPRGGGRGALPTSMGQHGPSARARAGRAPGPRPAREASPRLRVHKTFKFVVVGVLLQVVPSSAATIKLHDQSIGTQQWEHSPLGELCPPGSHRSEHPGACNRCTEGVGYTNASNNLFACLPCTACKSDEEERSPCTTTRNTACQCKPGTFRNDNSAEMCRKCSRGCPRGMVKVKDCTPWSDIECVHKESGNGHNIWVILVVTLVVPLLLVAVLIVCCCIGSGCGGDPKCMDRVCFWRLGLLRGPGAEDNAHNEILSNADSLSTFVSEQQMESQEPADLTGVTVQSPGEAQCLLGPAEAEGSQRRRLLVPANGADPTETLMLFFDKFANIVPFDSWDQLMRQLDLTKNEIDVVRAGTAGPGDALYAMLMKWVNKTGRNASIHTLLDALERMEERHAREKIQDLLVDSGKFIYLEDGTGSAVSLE
UniProt Q9NP79, sequence (Q9NP79 whole entry, looked up): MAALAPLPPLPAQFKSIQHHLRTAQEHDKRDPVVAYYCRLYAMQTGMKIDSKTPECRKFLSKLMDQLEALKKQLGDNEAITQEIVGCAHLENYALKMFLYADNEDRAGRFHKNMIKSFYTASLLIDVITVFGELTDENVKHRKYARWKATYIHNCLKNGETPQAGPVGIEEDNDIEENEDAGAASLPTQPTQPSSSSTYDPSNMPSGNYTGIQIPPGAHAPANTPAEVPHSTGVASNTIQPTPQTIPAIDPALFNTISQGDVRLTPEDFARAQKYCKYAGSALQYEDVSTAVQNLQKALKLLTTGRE

Compound in the first experiment: Nc1ccccc1NC(=O)c1ccc(CNC(=O)OCc2cccnc2)cc1 [entinostat]
Put plainly: log2 fold change, soluble protein after heating vs DMSO (PISA); higher = thermal stabilisation; K562 cells, 10 uM, 30 min; active = over 0.2 and 3.5 SD of the protein, either way, in both replicates (recomputed). An outline of the steps: (§1)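 Thermal stability values are relative to control samples and come from duplicates. They are expressed as log2 fold changes. For measurement, K562 cells (2×10^6 cells/mL) received 10 μM compound for 30 min, and aliquots were heated for 3 min over 48°C-58°C, pooled, and extracted at 4°C in PBS with 0.5% NP-40. Soluble protein, the supernatant after 21,000xg for 90 min, was quantified by TMTpro 16plex LC-MS/MS with equalised channel sums.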
With VPS11 (UniProt Q9H270), the log2 fold change was 0.015.

For TNFRSF8 (UniProt P28908), the log2 fold change is -0.066.

Turning to UGGT1 (UniProt Q9NYU2), the log2 fold change is -0.001.

In the case of WDR37 isoform 2 (UniProt Q9Y2I8), the log2 fold change is -0.004.

Turning to WDR41 (UniProt Q9HAD4), the log2 fold change was 0.038.

In the case of UBLCP1 (UniProt Q8WVY7), the log2 fold change is 0.122.

As for VRK2 (UniProt Q86Y07), the log2 fold change is 0.032.

Take WNK1 isoform 7 (UniProt Q9H4A3): the log2 fold change was 0.008.

Turning to UPF3B (UniProt Q9BZI7), the log2 fold change is -0.079.

In the case of TTC38 (UniProt Q5R3I4), the log2 fold change is 0.111.

Regarding WRB (UniProt O00258), the log2 fold change was -0.011.

On to VPS50 (UniProt Q96JG6), for which the log2 fold change was 0.06.

As to VDAC1 (UniProt P21796), the log2 fold change was -0.002.

Take USP14 (UniProt P54578): the log2 fold change is 0.025.

Regarding XPO5 (UniProt Q9HAV4), the log2 fold change is 0.046.

As to TMEM223 (UniProt A0PJW6), the log2 fold change was -0.02.

For the target TMEM161B (UniProt Q8NDZ6), the log2 fold change is 0.041.

Take TUBAL3 (UniProt A6NHL2): the log2 fold change was 0.061.

For the target TMEM263 (UniProt Q8WUH6), the log2 fold change is 0.123.

Turning to VTA1 (UniProt Q9NP79), the log2 fold change was 0.036.

With XPNPEP3 (UniProt Q9NQH7), the log2 fold change is -0.024.

As to TNPO1 (UniProt Q92973), the log2 fold change is 0.044.

Take WDR11 (UniProt Q9BZH6): the log2 fold change was -0.024.

TMEM120A (UniProt Q9BXJ8): the log2 fold change is 0.002.

On to USP48 isoform 8 (UniProt Q86UV5), for which the log2 fold change was 0.351.

TNFRSF10A (UniProt O00220): the log2 fold change is -0.202.

Regarding TSG101 (UniProt Q99816), the log2 fold change is 0.038.

Regarding UHRF1BP1L (UniProt A0JNW5), the log2 fold change is -0.024.

Consider TTC4 (UniProt O95801), for which the log2 fold change was 0.069.

As for UBA1 (UniProt P22314), the log2 fold change was 0.159.

In the case of TTI1 (UniProt O43156), the log2 fold change is 0.

Take USP15 (UniProt Q9Y4E8): the log2 fold change was 0.052.

On to U2AF2 (UniProt P26368), for which the log2 fold change was -0.031.

With XPO1 (UniProt O14980), the log2 fold change was 0.082.

Take TNNC2 (UniProt P02585): the log2 fold change was -0.025.

Turning to UBA6, the log2 fold change was 0.05.

Compound in a further experiment: O=C(CCCCCCC(=O)Nc1ccccc1)NO [vorinostat]
Described as above. An outline of the steps: as §1
Consider VPS11 (UniProt Q9H270), for which the log2 fold change is 0.145.

Take TNFRSF8 (UniProt P28908): the log2 fold change was -0.078.

Take UGGT1 (UniProt Q9NYU2): the log2 fold change was -0.004.

On to WDR37 isoform 2 (UniProt Q9Y2I8), for which the log2 fold change is -0.068.

For the target WDR41 (UniProt Q9HAD4), the log2 fold change is 0.091.

UBLCP1 (UniProt Q8WVY7): the log2 fold change is 0.

Take VRK2 (UniProt Q86Y07): the log2 fold change was 0.02.

Consider WNK1 isoform 7 (UniProt Q9H4A3), for which the log2 fold change was -0.05.

For the target UPF3B (UniProt Q9BZI7), the log2 fold change is 0.

TTC38 (UniProt Q5R3I4): the log2 fold change was 0.459 (active).

For WRB (UniProt O00258), the log2 fold change was -0.035.

VPS50 (UniProt Q96JG6): the log2 fold change is 0.099.

As for VDAC1 (UniProt P21796), the log2 fold change is -0.044.

USP14 (UniProt P54578): the log2 fold change is -0.03.

Take XPO5 (UniProt Q9HAV4): the log2 fold change was 0.065.

Turning to TMEM223 (UniProt A0PJW6), the log2 fold change was 0.096.

For TMEM161B (UniProt Q8NDZ6), the log2 fold change was 0.097.

On to TUBAL3 (UniProt A6NHL2), for which the log2 fold change was 0.037.

Regarding TMEM263 (UniProt Q8WUH6), the log2 fold change is 0.058.

On to VTA1 (UniProt Q9NP79), for which the log2 fold change was 0.036.

For the target XPNPEP3 (UniProt Q9NQH7), the log2 fold change was -0.002.

TNPO1 (UniProt Q92973): the log2 fold change is 0.051.

Take WDR11 (UniProt Q9BZH6): the log2 fold change was -0.007.

TMEM120A (UniProt Q9BXJ8): the log2 fold change was 0.1.

In the case of USP48 isoform 8 (UniProt Q86UV5), the log2 fold change was 0.178.

Take TNFRSF10A (UniProt O00220): the log2 fold change is -0.178.

For the target TSG101 (UniProt Q99816), the log2 fold change is -0.007.

On to UHRF1BP1L (UniProt A0JNW5), for which the log2 fold change was -0.035.

Regarding TTC4 (UniProt O95801), the log2 fold change was 0.077.

In the case of UBA1 (UniProt P22314), the log2 fold change is 0.167.

Regarding TTI1 (UniProt O43156), the log2 fold change is 0.142.

As for USP15 (UniProt Q9Y4E8), the log2 fold change is 0.044.

Take U2AF2 (UniProt P26368): the log2 fold change was -0.129.

With XPO1 (UniProt O14980), the log2 fold change was 0.052.

Regarding TNNC2 (UniProt P02585), the log2 fold change was -0.101.

Consider UBA6, for which the log2 fold change was 0.011.
